The text below walks through data of PubChem BioAssay (NCI).

This is part of a sample that, as a whole, favours compounds with a hit. Of some 83,000 tested, about 20% had one in any assay.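 Growth was measured after 48 h exposure to one concentration of compound in 96-well plates. Values under 10 count as active.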 A number with no mark means an inactive call. The source made the active and inactive calls.

What all share (assay): NCI-60 one-dose screen, 48 h (100 = growth as untreated, 0 = no growth, -100 = all killed)
Conditions in all cases: 10 µM unless noted

Test [1] has as its system HCT-15 colon.
Test [2] deals with HT29 colon.
The subject of test [3] is SNB-75 CNS.
Test [4] deals with SNB-19 CNS.
Test [5] relates to U251 CNS.
Test [6] has as its system SK-MEL-5 melanoma.
Test [7] deals with UACC-62 melanoma.
Test [8] concerns LOX IMVI melanoma.
Test [9] concerns SK-MEL-28 melanoma.
The test system of test [10] is SK-MEL-2 melanoma.
For test [11], the system named is EKVX NSCLC.
Test [12] has as its system SN12C renal.
Test [13] has as its system UO-31 renal.
Test [14] relates to TK-10 renal.
Test [15] deals with ACHN renal.
Test [16] concerns CAKI-1 renal.
The test system of test [17] is A498 renal.
For test [18], the system named is CCRF-CEM leukemia.
In test [19] the test system is MOLT-4 leukemia.
Test [20] has as its system PC-3 prostate.

In the case of `CCn1cc(C(=O)NN=C2CCCCCC2)c(=O)c2ccc(C)nc21`, the growth in test [1] is 86.2%; in test [2] it was 99.7%; in test [3], 76.2%; in test [4] it was 88.5%; in test [5], 94.6%; in test [6] it was 87.1%. For the same compound, the growth in test [7] was 73.2%; in test [8] it was 95%; in test [9], 93.8%; in [10] it was 105%; in [11] it was 93.2%; in test [12], 85.5%. Further, the growth in [13] was 75.2%; in test [14], 95.7%; in test [15], 84.7%; in [16], 79.9%; in test [17] it was 58%; in test [18] it was 91.7%. Further, the growth in test [19] is 71%.

For `O=c1ccc2nc(C(F)(F)F)nn(-c3ccccc3)c-2c1`, the growth is -79.7% (active) in test [1]; -64.3% (active) in test [2]; 86.5% in test [3]; 93.5% in test [4]; 69.7% in test [5]; 66.4% in [7]. Moreover, the growth in test [8] was 4.3% (active); in test [9], 35.7%; in test [10] it was 78.3%; in test [11], 95.8%; in test [12], 67.9%; in test [13], 24%. Also, the growth is -98% (active) in test [14]; -89% (active) in [15]; 56% in [16]; 80% in [17]; -0.269% (active) in test [18]; -20.5% (active) in test [19].

For `O=C(O)c1cccc(N/C=C/C(=O)c2cc3cc(Br)ccc3oc2=O)c1`, the growth in test [1] is 93.2%; in test [2], 108%; in test [3], 83.7%; in test [4] it was 94%; in test [20] it was 93.8%; in test [6], 97.7%. Besides, the growth in [7] is 94.2%; in test [8], 97.9%; in [9], 104%; in test [10] it was 119%; in test [11] it was 102%; in test [12], 94.1%. The growth in [13] is 74.9%; in test [14], 119%; in test [15], 102%; in test [16], 86.3%; in test [17] it was 92.5%; in [18] it was 101%. Further, in test [19], the growth is 113%.

With `COc1ccc(Cc2nnc(Nc3nc4ccccc4s3)s2)cc1`, the growth in test [1] is 92.4%; in test [2] it was 110%; in test [3] it was 92.2%; in test [4], 94.2%; in test [5], 98.2%; in test [6], 96.5%. Moreover, the growth in [7] is 89.6%; in [8], 96.4%; in test [9], 92.3%; in test [10] it was 107%; in [11], 96.1%; in test [12], 94.2%. In addition, the growth in [13] was 81.2%; in test [14], 103%; in test [15], 97.2%; in [16] it was 96.1%; in test [17], 97.8%; in [18], 97.7%. Moreover, in test [19], the growth was 105%.

On to `C=C1C(=O)O[C@H]2[C@H]1CC/C(COC(=O)/C=C\C(=O)NCc1ccc(Cn3c(=O)sn(-c4ccccc4)c3=O)cc1)=C\CC[C@@]1(C)O[C@@H]21`, for which the growth in test [1] was 42.4%; in test [2] it was 50.8%; in test [3], 98%; in test [4], 107%; in test [20], 83.5%; in test [6], 106%. Besides, the growth is 85% in [7]; 76% in [8]; 94.4% in test [9]; 89.8% in test [10]; 98.9% in test [11]; 83.1% in [12]. For the same compound, the growth in test [13] was 59.4%; in test [14] it was 67.1%; in [15], 42.1%; in test [16], 65.1%; in [17] it was 91.2%; in test [18], 1.9% (active). For the same compound, the growth in [19] is 25.3%.

Regarding `CCOC(=O)c1c(NC(=O)c2ccc(C(C)(C)C)cc2)sc2cc(O)ccc12`, the growth is 70.3% in test [1]; 80.6% in [2]; 104% in test [3]; 111% in test [4]; 96.9% in test [5]; 98.1% in test [6]. The growth in [7] is 101%; in test [8], 87%; in [9] it was 99.1%; in test [10], 112%; in test [11], 94.9%; in [13], 70.4%. Further, the growth was 129% in [14]; 97.5% in [15]; 85.9% in test [16]; 88.8% in [17]; 80.1% in test [18]; 82.3% in [19].

With `Cc1ccc2nc(Cl)c(Cn3nnnc3SCc3ccccc3)cc2c1`, the growth in [1] was 90.7%; in test [2] it was 101%; in test [3], 93.4%; in [4] it was 98.8%; in test [20], 90.4%; in [6] it was 93%. Moreover, the growth was 83.7% in test [7]; 86.7% in [8]; 107% in test [9]; 96.6% in test [10]; 80.7% in [11]; 92.8% in test [12]. For the same compound, the growth is 69.6% in [13]; 97.9% in [14]; 91.8% in test [15]; 72.1% in [16]; 74.5% in test [17]; 93.9% in [18]. Also, the growth in test [19] is 97.8%.

For `COc1ccc2c(O)c(/C=C3\N=Nc4ccccc43)oc2c1C[C@H]1CCNC[C@H]1F`, the growth in [1] is 33.6%; in test [2], 19.3%; in test [3], 61.4%; in test [4] it was 67.7%; in [20], 40.8%; in [6] it was 48.3%. For the same compound, the growth is 41.2% in [7]; 35% in test [8]; 68.3% in test [9]; 83.1% in test [10]; 40% in [11]; 45.2% in test [12]. The growth in test [13] was 45.3%; in test [14] it was 65.4%; in [15], 42.8%; in test [16], 31%; in test [17], 39.9%; in [18] it was 47.9%. The growth in test [19] is 24.2%.

Regarding `N#Cc1c(-c2ccccc2)cc(-c2ccccc2)n(CCCC(=O)NO)c1=O`, the growth in test [1] was 19.1%; in test [2], 20.9%; in test [3] it was -23.6% (active); in test [4] it was 43.5%; in test [20], 35.5%; in test [6] it was -13.6% (active). For the same compound, the growth in test [7] is 9.37% (active); in test [8], 8.85% (active); in test [9] it was 33.4%; in test [10], 34.1%; in [11], 27.1%; in [12], 25.8%. In addition, the growth was -24.8% (active) in test [13]; 34.3% in test [14]; 8.48% (active) in [15]; 10.6% in [16]; -6.11% (active) in test [17]; 10.9% in test [18]. Also, the growth in test [19] is 14.1%.

`CCN(CC)CCN(CCN(CC)CC)c1ccccc1`: the growth in test [1] was 104%; in [2], 102%; in test [3], 79.1%; in test [4], 87.3%; in test [5] it was 98.2%; in test [6], 97.7%. Also, the growth in [7] was 89.4%; in test [8], 88.7%; in test [9], 108%; in [10], 106%; in test [11], 97.2%; in test [12], 78.5%. Also, the growth is 66.4% in [13]; 102% in test [14]; 95.7% in [15]; 86.6% in test [16]; 94.5% in test [17]; 93.3% in test [18]. Moreover, in test [19], the growth is 89.8%.

On to `O=C(Nc1ccccc1O)c1ccccc1Nc1ccnc(C(F)(F)F)c1`, for which the growth in [1] was 104%; in test [2], 124%; in [3] it was 90.7%; in [4], 107%; in [20], 94.4%; in [6], 70.7%. The growth in test [7] was 57.7%; in test [8], 89.3%; in test [9], 117%; in test [10], 104%; in [11], 93%; in [13], 66.2%. The growth was 136% in [14]; 93.8% in test [15]; 98.3% in [16]; 145% in test [17]; 84.8% in [18]; 74.5% in test [19].

On to `COc1ccc2c(c1)c(-c1nonc1-c1cn(C)c3ccc(OC)cc13)cn2C`, for which the growth in [1] is 25.4%; in test [2], 13.1%; in test [3], 24%; in test [4], 36.8%; in [20], 50.1%; in test [6], 38%. The growth in test [7] is 26.3%; in test [8] it was 39.7%; in test [9] it was 60.8%; in [10] it was 41.8%; in test [11], 47.4%; in test [12] it was 43.8%. Moreover, the growth in test [13] was 49%; in test [14], 71.2%; in test [15] it was 51.7%; in test [16] it was 31.9%; in test [17], 18.4%; in [18], 26.6%. Besides, the growth in test [19] was 25.4%.

As for `O[C@@H](c1cc(C(F)(F)F)nc2c(C(F)(F)F)cccc12)[C@H]1CCCCN1`, the growth in test [1] is 77.5%; in test [2], 53.8%; in test [3] it was 36.6%; in test [4], 54.8%; in [5], 47.7%; in [6], 82%. For the same compound, the growth in test [7] is 56.2%; in [8], 29.4%; in test [9], 98.3%; in test [10] it was 77%; in test [11] it was 69.7%; in [12], 63.8%. For the same compound, the growth was 50.4% in [13]; 66% in test [14]; 37.8% in test [15]; 76.5% in test [16]; 60% in [17]; 73% in [18]. In test [19], the growth was 31.8%.

As to `CCOc1ccc(/C=N\N=C\c2ccc(OCC)cc2)cc1`, the growth in test [1] is 7.98% (active); in test [2] it was 34.5%; in test [3] it was 112%; in test [4], 98.3%; in test [20], 67.1%; in test [6] it was 88.3%. In addition, the growth in test [7] was 79.9%; in test [8] it was 70.5%; in [9] it was 105%; in [10] it was 39.3%; in test [11], 103%; in [12], 80.4%. In addition, the growth in [13] is 79%; in [14], 86.8%; in test [15], 9.41% (active); in test [16], 46.3%; in [17], 108%; in test [18], 118%. For the same compound, the growth in test [19] is 81%.

Turning to `C#CC#CC#CC#CC#CC#CC#CC#CCC1OCC(COC(=O)O[C@@H](C(=O)O[C@H]2C[C@@]3(O)[C@@H](OC(=O)c4ccccc4)[C@@H]4[C@]5(OC(C)=O)CO[C@@H]5C[C@H](O)[C@@]4(C)C(=O)[C@H](OC(C)=O)C(=C2C)C3(C)C)[C@@H](NC(=O)c2ccccc2)c2ccccc2)O1` (stereo partly specified), the growth in test [1] was 66.8%; in [2], 5.02% (active); in [3], -25.2% (active); in test [4], 18.9%; in test [20], 19.4%; in test [6] it was 23.4%. Also, the growth in test [7] is 22.3%; in test [8], 26.9%; in [9], 59.2%; in test [10], 30.9%; in test [11], 45.5%; in test [13] it was 81.7%. For the same compound, the growth in test [14] was 48%; in [15] it was 45.4%; in [16] it was 49.6%; in test [17], -8.03% (active); in [18], 12.1%; in [19], 20.7%.
